# Reference: PubChem BioAssay (EPA / NIEHS)
# Several values for one entry are separate records, joined by “and”; a condition that tells them apart may be missing. Identical values can stand only once. The source holds several records for some structures; these can differ, active in one and inactive in another. Activity calls are given as the source filed them. The calls were made as follows: active = hit-call score of the fitted dose curve at least 0.9, where 1 is the maximum; inactive = score below 0.9.
# Test: CCTE_Shafer_MEA_dev_firing_rate_mean: CCTE's Neural Network Formation Assay for Mean Firing Rate, Shafer Lab (AID 2284031);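 as to AC50: curve fitted for loss of firing so AC50 reflects decreased mean firing rate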
# Procedure: CCTE_Shafer_MEA_dev assay is conducted using Axion Biosystems 48 well microelectrode array (MEA) plates and Maestro recording system. Each well of the MEA plate contains a grid of 16 microelectrodes embedded in the culture surface. Electrically active cells, such as neurons, can be cultured over the electrodes, and electrical activity in these cells can be recorded extracellularly. The spontaneous firing of neurons is captured from each electrode on a microsecond timescale providing both temporally and spatially precise data. […] The CCTE_Shafer_MEA_dev assay uses primary cultures of rat cortical neurons. Recordings are made on days post-plating 5, 7, 9 and 12. As these cultures mature over time, neural networks develop functional activity and form cohesive networks in which electrical activity can be highly coordinated. CCTE_Shafer_MEA_dev_firing_rate_mean is 1 of 19 assay components of the CCTE_Shafer_MEA_dev assay. It measures the frequency of spikes (action potential firings) as the total number of spikes divided by the length of the recording in a microelectrode array (MEA) using Axion Biosystems Maestro 768 channel amplifier with the AxIS adaptive spike detector. The firing rate is averaged across the active electrodes to report a well-mean value. To collapse across multiple recordings made on days post-plating 5, 7, 9 and 12, the trapezoidal area-under-the-curve of the component is calculated.Data from the assay component CCTE_Shafer_MEA_dev_firing_rate_mean was analyzed into 1 assay endpoint. This assay endpoint, CCTE_Shafer_MEA_dev_firing_rate_mean, was analyzed in the negative analysis fitting direction relative to DMSO as the negative control and baseline of activity. Using a type of functional reporter, gain or loss-of-signal activity can be used to understand electrical activity.
# On the day prior to culture, each well was coated thoroughly with 150 uL of 0.05% polyethyleneimine (PEI, Sigma Cat P3143) in 50 mM HEPES (Sigma Cat H7523) at a pH of 8. The plate was incubated at 37C for one hour. PEI was rinsed out with 500 uL of sterile water three times. Plates were stored at 4C until the day of culture. This culture was plated at a seeding density of 1.5 x 10^5 cells/well on a 48-well MEA plate, prepared as described above. Cells were administered via a 25 uL media/laminin ([…]; Sigma Cat L2020-1MG) drop directly onto the microelectrode array, as adding the cells with the laminin results in better attachment than pre-coating with laminin. After 2 hours, an additional 475 uL of cortical media was added and the cells returned to the incubator. Exposure starts at day 0 of plating and is continued over twelve days of network development until the experiment is terminated. Cells are fed with fresh medium on DIV 5 and 9, following the recordings on those days. The entire volume of media in the well is exchanged and any vehicle or compound treatment is renewed. Complete details are found in OP-NHEERL/ISTD/SBB/TJS/2015-03-r0 (available on request, email shafer.tim@epa.gov). Measurement of the electrical activity is non-invasive, and recordings can be made from the same plate over multiple different days of the culture. In cortical neurons, this allows for the measurement of extracellular action potentials over the period during which networks form in the MEA plate.
Structure (SMILES),outcome,AC50
C=CCC1=C(C)C(OC(=O)C2C(C=C(C)C)C2(C)C)CC1=O (stereo not drawn),inactive,
CC(C)(C)c1ccc(CSc2cnn(C(C)(C)C)c(=O)c2Cl)cc1,,4.92 nM (active)
CCCCC(CC)COC(=O)c1ccccc1C(=O)OCC(CC)CCCC (stereo not drawn),inactive,2.98 µM (active) and 3.04 µM (active)
CCCCNC(=O)OCC#CI,,3.81 µM (active) and 2.25 µM (active)
CCCCOC(=O)c1ccccc1C(=O)OCCCC,inactive,
COc1ccc(C(c2ccc(OC)cc2)C(Cl)(Cl)Cl)cc1,inactive,
C=CCC1=C(C)[C@@H](OC(=O)[C@@H]2[C@@H](C=C(C)C)C2(C)C)CC1=O,inactive,
CN(C)C(=S)SSC(=S)N(C)C,,7.36 nM (active)
Cc1c(F)c(F)c(COC(=O)C2C(/C=C(\Cl)C(F)(F)F)C2(C)C)c(F)c1F (stereo not drawn),,598 nM (active)
C=CC1(C)OC(=O)N(c2cc(Cl)cc(Cl)c2)C1=O (stereo not drawn),inactive,
Cc1ccc(-c2c(Cl)nc(C#N)n2S(=O)(=O)N(C)C)cc1,,18000 nM (active)
CNC(=O)ON=CC(C)(C)SC,inactive,
CCNc1nc(Cl)nc(NC(C)C)n1,inactive,
CO/C=C(/C(=O)OC)c1ccccc1Oc1cc(Oc2ccccc2C#N)ncn1,,925 nM (active) and 1.71 µM (active)
COC(=O)N(OC)c1ccccc1COc1ccn(-c2ccc(Cl)cc2)n1,inactive,79.6 nM (active)
COP(=S)(OC)Oc1nc(Cl)c(Cl)cc1Cl,inactive,
CCOC(=O)CC(SP(=S)(OC)OC)C(=O)OCC (stereo not drawn),inactive,
COP(N)(=O)SC (stereo not drawn),inactive,
CCCCNC(=O)n1c(NC(=O)OC)nc2ccccc21,inactive,
N#Cc1nn(-c2c(Cl)cc(C(F)(F)F)cc2Cl)c(N)c1S(=O)C(F)(F)F (stereo not drawn),inactive,
CCOc1cc(Oc2ccc(C(F)(F)F)cc2Cl)ccc1[N+](=O)[O-],,12800 nM (active)
